Measurements: PubChem BioAssay (NCI)
Several values for one entry are separate records, joined by “and”; a condition that tells them apart may be missing. Equal values may be shown once. The panel holds about 83,000 compounds, 20% with a hit somewhere; the sample as a whole holds those more often.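 Cell lines were cultured in 96-well plates, exposed to a single compound concentration, and assessed for percent growth 48 hours later.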 Activity calls are given as the source filed them. Rule for the calls: active = growth percent below 10; inactive = the rest.

Assays:
Assay in all cases: NCI-60 one-dose screen, 48 h (100 = growth as untreated, 0 = no growth, -100 = all killed)
DU-145 prostate = conditions: 10 µM
K-562 leukemia = conditions: 10 µM
MALME-3M melanoma = conditions: 10 µM
MDA-MB-231 breast = conditions: 10 µM
RXF 393 renal = conditions: 10 µM
SF-268 CNS = conditions: 10 µM
SF-295 CNS = conditions: 10 µM
SF-539 CNS = conditions: 10 µM
M14 melanoma = conditions: 10 µM
HCT-15 colon = conditions: 10 µM
HT29 colon = conditions: 10 µM
SNB-75 CNS = conditions: 10 µM
SNB-19 CNS = conditions: 10 µM
PC-3 prostate = conditions: 10 µM
SK-MEL-5 melanoma = conditions: 10 µM
UACC-62 melanoma = test system: UACC-62 melanoma
LOX IMVI melanoma = conditions: 10 µM
SK-MEL-28 melanoma = conditions: 10 µM
UACC-257 melanoma = conditions: 10 µM
U251 CNS = conditions: 10 µM

Measured: growth

C/C(=N\NC(=O)c1ccccc1N)c1ccccc1O
inactive: DU-145 prostate 45.6% | K-562 leukemia 34% | MALME-3M melanoma 50% | MDA-MB-231 breast 44.7% | RXF 393 renal 74.9% | SF-268 CNS 39.3% | SF-295 CNS 12.8% | SF-539 CNS 32.5% | M14 melanoma 38.9% | HCT-15 colon 26.5% | HT29 colon 37% | SNB-75 CNS 83% | SNB-19 CNS 56.6% | PC-3 prostate 50.3% | SK-MEL-5 melanoma 60.5% | UACC-62 melanoma; 10 µM unless noted 32% | LOX IMVI melanoma 36.7% | SK-MEL-28 melanoma 60.9%

C=CCCCCCCCCCOC(C)=O
inactive: DU-145 prostate 102% | K-562 leukemia 93.6% | MALME-3M melanoma 93.1% | MDA-MB-231 breast 97% | RXF 393 renal 103% | SF-268 CNS 96.9% | SF-295 CNS 105% | SF-539 CNS 105% | M14 melanoma 104% | HCT-15 colon 114% | HT29 colon 103% | SNB-75 CNS 101% | SNB-19 CNS 98.3% | PC-3 prostate 95.2% | UACC-62 melanoma; 10 µM unless noted 95.7% | LOX IMVI melanoma 99.2% | SK-MEL-28 melanoma 112%

COCCCNC(=O)c1nnn2c1nc(N)c1cc(Cl)ccc12
inactive: DU-145 prostate 105% | K-562 leukemia 34.6% | MALME-3M melanoma 65.1% | MDA-MB-231 breast 100% | RXF 393 renal 103% | SF-268 CNS 94.1% | SF-295 CNS 91.7% | SF-539 CNS 94% | M14 melanoma 79.3% | HCT-15 colon 85.6% | HT29 colon 73.4% | SNB-75 CNS 70.6% | SNB-19 CNS 102% | PC-3 prostate 80.6% | SK-MEL-5 melanoma 98.4% | UACC-62 melanoma; 10 µM unless noted 80% | SK-MEL-28 melanoma 87%

COc1ccc(/C(C#N)=C2C=C/C(=N/O)c3ccccc3\2)cc1
inactive: DU-145 prostate 10.1% | K-562 leukemia 13.2% | MALME-3M melanoma 51.4% | MDA-MB-231 breast 10.2% | RXF 393 renal 53.9% | SF-268 CNS 18.6% | SNB-75 CNS 23.4% | SNB-19 CNS 61.7% | PC-3 prostate 12.8% | SK-MEL-28 melanoma 46.5%
active: SF-295 CNS -38.6% | SF-539 CNS -14.7% | M14 melanoma 7.1% | HCT-15 colon 7.28% | HT29 colon -13.3% | SK-MEL-5 melanoma -28.9% | UACC-62 melanoma; 10 µM unless noted 6.75% | LOX IMVI melanoma 9.34%

CCOC(=O)c1coc(C(=O)OCC)c1C(=O)OCC
inactive: DU-145 prostate 116% | K-562 leukemia 112% | MALME-3M melanoma 116% | MDA-MB-231 breast 107% | RXF 393 renal 123% | SF-268 CNS 105% | SF-295 CNS 102% | UACC-257 melanoma 112% | M14 melanoma 120% | HCT-15 colon 105% | HT29 colon 124% | SNB-75 CNS 92.3% | SNB-19 CNS 112% | U251 CNS 102% | PC-3 prostate 122% | SK-MEL-5 melanoma 108% | UACC-62 melanoma; 10 µM unless noted 112% | LOX IMVI melanoma 108% | SK-MEL-28 melanoma 117%

COc1cc2c3cc1Oc1c(OC)c(OC)cc4c1C(Cc1ccc(O)c(c1)Oc1ccc(cc1)CC3N(C)CC2)N(C)CC4 (stereo unspecified)
active: K-562 leukemia 0.419% | MALME-3M melanoma -79.3% | MDA-MB-231 breast -24.1% | RXF 393 renal -14.9% | SF-539 CNS -23.5% | UACC-257 melanoma -62.2% | M14 melanoma -77.8% | HCT-15 colon 6.32% | HT29 colon -21.8% | U251 CNS -95.9% | PC-3 prostate 1.26% | SK-MEL-5 melanoma -98.2% | LOX IMVI melanoma -90.5% | SK-MEL-28 melanoma -80.8%
inactive: DU-145 prostate 33.4% | SF-268 CNS 36.2% | SNB-75 CNS 33.3% | SNB-19 CNS 27.2% | UACC-62 melanoma; 10 µM 27.6%
98.2% (inactive) and -80.6% (active): UACC-62 melanoma; 100 µM

O=C(O)CSCSCC(=O)O
inactive: DU-145 prostate 111% | K-562 leukemia 97.8% | MALME-3M melanoma 105% | MDA-MB-231 breast 107% | RXF 393 renal 97% | SF-268 CNS 110% | SF-295 CNS 96.6% | SF-539 CNS 98.3% | M14 melanoma 108% | HCT-15 colon 98.7% | HT29 colon 107% | SNB-75 CNS 77.2% | SNB-19 CNS 96.6% | PC-3 prostate 103% | SK-MEL-5 melanoma 103% | UACC-62 melanoma; 10 µM unless noted 100% | LOX IMVI melanoma 97.3% | SK-MEL-28 melanoma 97.8%

CC(=O)OCC1OC(OC2=C(CC=C(C)C)C(=O)c3ccccc3C2=O)C(OC(C)=O)C(OC(C)=O)C1OC(C)=O (stereo unspecified)
active: K-562 leukemia -47.4% | MALME-3M melanoma -36.2% | MDA-MB-231 breast 6.41% | U251 CNS 8.23% | PC-3 prostate -6.07% | UACC-62 melanoma; 10 µM unless noted -23.8% | LOX IMVI melanoma 6.88%
inactive: DU-145 prostate 57.1% | RXF 393 renal 61.1% | SF-268 CNS 22.7% | SF-295 CNS 63.4% | UACC-257 melanoma 20.6% | M14 melanoma 46.8% | HCT-15 colon 12.2% | SNB-19 CNS 61.2% | SK-MEL-28 melanoma 30.3%

COc1ccc(C(=O)C(Br)C(Br)C(=O)O)cc1 (stereo unspecified)
inactive: DU-145 prostate 111% | K-562 leukemia 109% | MALME-3M melanoma 109% | MDA-MB-231 breast 111% | RXF 393 renal 106% | SF-268 CNS 108% | SF-295 CNS 108% | SF-539 CNS 99.5% | M14 melanoma 89.2% | HCT-15 colon 98.1% | HT29 colon 117% | SNB-75 CNS 87.4% | U251 CNS 104% | PC-3 prostate 110% | SK-MEL-5 melanoma 101% | UACC-62 melanoma; 10 µM unless noted 98.4% | LOX IMVI melanoma 97.7% | SK-MEL-28 melanoma 108%
